Inconclusive results are not listed. Entries that show only a call come without a potency. Some structures have more than one record in an assay (separate samples or runs), and their calls can disagree. The source made the active and inactive calls. Calls follow the shape of the dose curve; as a rule, active = well fitted cell-killing curve with a large enough effect in the repeat runs; inconclusive = weak or mixed curves; inactive = flat fitted curve, though single readings scatter.
Potency is read from the fitted curve at half-maximal effect.

A short description of the test: qHTS assay to identify small molecule antagonists of the estrogen related receptor (ERR) signaling pathway from Tox21 library - cell viability counter screen (AID 1224834). Also: nearly all actives have a fitted effect of over 30% in size. The settings on record: ERR reporter cells viability, CellTiter-Fluor, 17.5 h; series mostly up to 92.4 µM. An excerpt:
National Center for Advancing Translational Sciences [NCATS]
NIH Chemical Genomics Center [NCGC]
U.S. Environmental Protection Agency [EPA]
National Institutes of Environmental Health Sciences [NIEHS]
National Toxicology Program [NTP]
U.S. Food and Drug Administration [FDA]
Estrogen related receptors (ERRs), the first orphan nuclear receptors discovered, play an important role in the control of cellular energy metabolism. ERRs are required for high-energy production in response to the environmental challenges. ERR-alpha was also identified as an adverse marker for breast cancer progression; ERR-alpha-positive tumors have a poor prognosis. To screen and to identify environmental compounds that perturb the ERR signaling pathways could provide valuable information for potential therapeutic or preventive measures in the treatment of metabolic disease. To differentiate true ERR antagonists or agonist from cytotoxic substances, the assay is multiplexed with cell viability assay.
Tox21 Assay Protocol Summary:
The ERR cells were dispensed at 2,000 cells/5 ul/well in 1536-well white plates using a Multidrop dispenser. After the assay plates were incubated at a 37 C/5% CO2 incubator for 6 hours, 23 nL of compounds dissolved in DMSO, positive and negative controls or DMSO only was transferred to the assay plate by a pin tool. The plates were incubated at 37 C for 17.5 hours. 1 ul/well of CellTiter-Fluor reagent was added into the assay plates using a Flying Reagent Dispenser. After 30-minute incubation at 37 C/5% CO2, the fluorescence intensity in the plates was measured using a ViewLux plate reader.
A general note: Quantitative high-throughput screening tests each substance at several concentrations.
For the compound `BrCCBr`, the Potency result was “inactive”.
For `C1CN2CCN1CC2`, the Potency result is “inactive”.
For `[O-][Cl+2]([O-])O` the value was “inactive”.
For the compound `NCC(O)c1ccc(O)cc1` (stereo not given), the Potency entry was “inactive”.
Consider `CCCCN(CC)C(=O)SCCC`, for which the Potency result is “inactive”.
With `CN(C)[C@@H]1C(=O)C(C(N)=O)=C(O)[C@@]2(O)C(=O)C3=C(O)c4c(O)cccc4[C@@](C)(O)[C@H]3C[C@@H]12`, the Potency result was “inactive”.
For `CCOC(=O)c1ccccc1C(=O)OCC` the value was “inactive”.
With `O=c1n(Cl)c(=O)n(Cl)c(=O)n1Cl`, the Potency entry was “inactive”.
As for `CC(C)C1(C)N=C(c2nc3ccccc3cc2C(=O)O)NC1=O` (stereo not given), the Potency result was “inactive”.
Then `CN(N=O)c1ccccc1`, with “inactive”; and `CNC(=O)Oc1ccccc1OC(C)C`, with “inactive”.
Regarding `c1ccc(-c2ccccc2)cc1`, the Potency entry was “inactive”.
In the case of `C=C(C)CCl`, the Potency result was “inactive”.
Turning to `COP(N)(=O)SC` (stereo not given), the Potency entry is “inactive”.
For `O=Cc1cccc(Oc2ccccc2)c1` the value was “inactive”; for `Cc1ccc([N+](=O)[O-])cc1C`, “inactive”; for `CCOP(=S)(OCC)SCCSCC`, “inactive”.
Then `CCCCCOC(=O)c1ccccc1C(=O)OCCCCC`, with “inactive”.
Regarding `CCN(CC)CCO`, the Potency entry is “inactive”.
Then `c1ccc2c(c1)Oc1ccccc1O2`, with “inactive”.
For `C#CC(C)(C)NC(=O)c1cc(Cl)cc(Cl)c1` the value was “inactive”; for `Nc1ccc(Cc2ccc(N)cc2)cc1`, “inactive”.
Consider `CC(C)(Cl)Cl`, for which the Potency entry is “inactive”.
As for `CC(C)=C[C@@H]1[C@@H](C(=O)OCc2coc(Cc3ccccc3)c2)C1(C)C`, the Potency entry was “inactive”.
Then `CCC12COCN1COC2`, with “inactive”.
Turning to `Oc1ccccc1Cl`, the Potency entry is “inactive”.
Turning to `O=S(=O)(c1ccc(Cl)cc1)c1cc(Cl)c(Cl)cc1Cl`, the Potency result was “inactive”.
Turning to `CCOP(OCC)OCC`, the Potency entry was “inactive”.
Take `O=[N+]([O-])c1ccc(Oc2ccc(Cl)cc2Cl)cc1`: the Potency entry is “inactive”.
On to `ClCCBr`, for which the Potency result is “inactive”.
For `CCN(CC)c1ccccc1` the value was “inactive”.
As to `COc1ccc2c3c1O[C@H]1[C@@H](O)C=C[C@H]4[C@@H](C2)N(C)CC[C@@]341`, the Potency is 42.6 µM (active) and inactive.
Then `C1CC2OC2CC1C1CO1` (stereo not given), with “inactive”; and `CN(C)N=O`, with “inactive”.
As to `Cc1ccc(N)cc1Cl`, the Potency result was “inactive”.
In the case of `CCCN(CCC)c1c([N+](=O)[O-])cc(C(F)(F)F)cc1[N+](=O)[O-]`, the Potency entry was “inactive”.
Consider `O=C(O)c1ccccn1`, for which the Potency entry was “inactive”.
Take `O=C1CCCN1`: the Potency result was “inactive”.
On to `CC(C)OC(=O)Nc1cccc(Cl)c1`, for which the Potency result was “inactive”.
For `c1ccc2c(c1)oc1ccccc12` the value was “inactive”.

The values are drawn from PubChem BioAssay (Tox21).
